# Screening data as filed in PubChem BioAssay.
# Hits are enriched below; roughly 19% of the tested compounds scored in any of these assays.
# TDP1 cell noCPT: qHTS for Inhibitors of human tyrosyl-DNA phosphodiesterase 1 (TDP1): qHTS in cells in absence of CPT. AID 686978, 2013. Potency, µM (highest dose often 46.2 µM), hits mostly inhibitors. DT40 Tdp1-/- hTDP1 cells, no CPT, ATP luminescence, 48 h. 15% of 420,000 active; note: nearly all actives have a fitted effect of over 55% in size
#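 Luminescent ATP content (CellTiter-Glo) served as the growth readout. Knockout chicken DT40 cells expressing human TDP1 were exposed to compounds without camptothecin for a minimum 48 hr at 37 °C.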
# HepG2 tox: counter-screen for TGF-b inhibitors: cytotoxicity in HepG2 cells; HepG2 CAGA-GFP viability, ATP luminescence, 18 h; Potency, µM (highest dose often 46.1 µM), usual class: cytotoxic; 0.76% of 410,000 active; AID 588856
#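 CellTiter-Glo luminescence gave cytotoxicity after 18 hours at 37 degrees C. The cells were HepG2 CAGA-GFP in 1% FBS DMEM, stimulated with 500 pg/mL TGF-beta after compound addition. %Activity was normalised to no-cell wells (complete cell-killing) and DMSO (no toxicity), and curves were fitted and classified.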
# TDP1 block: inhibitors of human tyrosyl-DNA phosphodiesterase TDP1. Q9NUW8. recombinant TDP1, AlphaScreen DNA substrate cleavage. Potency, µM (highest dose often 130 µM), usual class: inhibitors. 0.28% of 350,000 active. AID 485290; note: nearly all actives have a fitted effect of over 40% in size
# Target sequence (Q9NUW8 whole entry, looked up): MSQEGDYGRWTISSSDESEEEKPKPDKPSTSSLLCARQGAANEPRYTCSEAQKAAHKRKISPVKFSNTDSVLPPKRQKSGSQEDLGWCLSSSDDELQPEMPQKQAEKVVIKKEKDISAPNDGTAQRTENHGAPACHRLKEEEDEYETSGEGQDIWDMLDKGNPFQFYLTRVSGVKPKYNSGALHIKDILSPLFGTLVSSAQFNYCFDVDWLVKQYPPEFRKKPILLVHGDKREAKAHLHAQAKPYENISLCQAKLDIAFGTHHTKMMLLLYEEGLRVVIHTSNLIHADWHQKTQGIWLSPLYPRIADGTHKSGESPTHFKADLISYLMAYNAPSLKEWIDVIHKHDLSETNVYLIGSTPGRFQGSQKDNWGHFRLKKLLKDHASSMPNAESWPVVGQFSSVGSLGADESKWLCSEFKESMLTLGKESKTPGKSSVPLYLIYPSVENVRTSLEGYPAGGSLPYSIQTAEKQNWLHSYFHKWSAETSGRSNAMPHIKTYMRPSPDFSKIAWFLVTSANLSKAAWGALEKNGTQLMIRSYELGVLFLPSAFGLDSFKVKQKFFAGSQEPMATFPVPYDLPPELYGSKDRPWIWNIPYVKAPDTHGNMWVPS
#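 Recombinant human Tdp1 (E. coli-expressed, 1 nM final) preincubated with compounds 15 min at room temperature, then 5'-biotin/3'-phosphotyrosine-FITC DNA substrate (15 nM final) added for 5 min. AlphaScreen beads (10 ug/ml final) added 10 min; cleavage lowers signal.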
# IL-1B inflam inh: inflammasome signaling inhibition, IL-1 beta readout; activity change, % at 57.5 µM; THP-1 LPS/ATP IL-1B secretion, AlphaLISA, 16 h; stronger effect = lower value; 4.7% of 360,000 active; in the data active = activity change below about -50%; inconclusive = mostly about -30% to -49%
#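 THP-1 cells pretreated 1 hr with compounds (up to 57.5 uM final), then stimulated with LPS (250 ng/mL final) plus ATP (1.25 mM final); secreted IL-1B measured by AlphaLISA after 16 hr, decreased signal indicating inhibition.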
# DT40 TDP1 CPT: growth inhibition of DT40 Tdp1-/-;hTDP1 cells with camptothecin (screen for TDP1 inhibitors); chicken DT40 Tdp1-/-;hTDP1 cells + 20 nM CPT, ATP luminescence, 48 h; 12% of 420,000 active; AID 686979; Potency, µM (highest dose often 46.2 µM), actives largely listed as inhibitors; note: nearly all actives have a fitted effect of over 55% in size
#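 Chicken DT40 Tdp1-/- cells stably complemented with human TDP1 were seeded at 400 cells/well in medium containing 20 nM camptothecin, exposed to pin-transferred compounds, and grown at 37 °C for at least 48 hr. Viability was read as ATP luminescence.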
# TGFb SMAD3 inh: TGF-b pathway inhibition | HepG2 CAGA-GFP TGF-b/SMAD3 reporter, GFP fluorescence, 18 h; TGF-beta stimulated, 500 pg/mL final | Potency, µM (doses to about 46.1 µM), most hits filed as inhibitors | 1.2% of 410,000 active; note: nearly all actives have a fitted effect of over 65% in size
#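 Smad-responsive CAGA-GFP expression was quantified in HEPG2 cells exposed to compounds and 500 pg/mL final TGF-beta for 18 h at 37 degrees C; unstimulated wells defined full inhibition.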
# Numbers stand for hits; - = inactive; ? = inconclusive; . = not tested or not shown; [ ] = remark or other dose. Unless noted, calls come from the whole dose curve; as a rule, active = well fitted curve in the direction sought with a large enough effect; inconclusive = small, poorly fitted or top-dose-only effect, or another doubt; inactive = no such curve, though single readings can be large; an effect the other way counts as inactive or inconclusive.
SMILES,TDP1 cell noCPT,HepG2 tox,TDP1 block,IL-1B inflam inh,DT40 TDP1 CPT,TGFb SMAD3 inh
O=C(Cn1c(=O)n(Cc2ccc3c(c2)OCO3)c(=O)c2oc3ccccc3c21)Nc1ccccc1,-,-,-,.,-,-
COCCNC(=O)c1ccc2c(c1)ncn2-c1cc(C)ccc1OC,-,-,-,.,-,-
O=C(O)Cc1ccc(S(=O)(=O)N2CCCC2)s1,-,-,10µM,-,-,-
O=C(Nc1nnc(COc2ccccc2F)s1)Nc1ccccc1F,21µM,-,.,-,?,?
O=C(Nc1ccccc1OC(F)F)c1cc2c(s1)CCC2,-,-,-,-,-,-
O=C1CC[C@@H](O)CCN1CC[C@H](Sc1ccccc1)c1ccccc1,?,-,.,-,?,-
CCCc1oc2ccc(NS(=O)(=O)c3ccc(OC)cc3)cc2c1C(=O)OCC,1.2µM,-,-,.,1.8µM,10µM
O=C(Nc1nc(-c2ccco2)c(-c2ccco2)s1)C1CC(=O)N(c2ccc3c(c2)OCCO3)C1 (configuration not stated),?,-,?,-,16.4µM,-
Cn1c(=O)c(-c2cccs2)nc2cnc(OCc3ccccc3)nc21,-,.,.,.,-,.
O=C(COc1ccc(S(=O)(=O)N2CCCC2)cc1)Nc1ccc2c(c1)OCCO2,-,-,-,-,-,-
CC(C)(C)OC(=O)N(Cc1ccccc1)Cc1ccccc1OCc1ccc(NC(=O)C2CCC2)cc1,?,-,.,-67.7,18.4µM,-
Cn1c(C(=O)Nc2ccc(Cl)cc2)cc2cc(Cl)ccc21,-,-,-,-,-,-
Cc1cc(NC(=O)CSc2nc(-c3ccc(Cl)cc3)cs2)no1,-,-,-,-,-,-
O=C1NC[C@H](Cc2ccc(O)cc2)N(CC2CCCCC2)C1=O,-,-,-,-,-,-
CCOCCCNC(=O)c1ccc2nc(-c3ccc(OC)c(OC)c3)c(-c3ccc(OC)c(OC)c3)nc2c1,?,-,.,-,?,?
CC(NC(=O)c1ccc(CS(C)(=O)=O)cc1)C1CC2CCC1C2 (configuration not stated),-,-,-,-,-,-
O=[N+]([O-])c1ccc(NCCOc2ccccc2Cl)nc1,-,-,-,-66,-,-
CC(=O)NCCNc1nc(NC(C)C)nc2cc(-c3ccccc3)sc12,?,-,.,.,23.1µM,-
O=C(CSc1ncnc2nc[nH]c12)Nc1nnc(SCc2ccc(Cl)c(Cl)c2)s1,18µM,-,-,-,-,-
Cc1ccccc1NC(=O)Nc1cc(-c2ccccc2)nn1C,-,-,.,-,-,-
Cc1ccccc1OCCC(=O)N(CC(C)C)c1c(N)n(Cc2ccccc2)c(=O)[nH]c1=O,-,-,-,-,-,-
COc1ccc(Cn2c(N)c(C#N)c3nc4ccccc4nc32)cc1OC,-,-,-,-,-,-
Cc1nc2oc3c(NCc4ccccn4)ncnc3c2c2c1COC(C)(C)C2,?,-,-,-,-,-
COc1cc(Cl)ccc1NC(=S)N(CCN1CCOCC1)C1CCN(C(C)=O)CC1,-,-,-,-,-,-
COc1cc(NC(=O)N2CCSc3ccccc32)cc(OC)c1OC,?,-,-,.,?,-
SMILES,TDP1 cell noCPT,HepG2 tox,TDP1 block,IL-1B inflam inh,DT40 TDP1 CPT,TGFb SMAD3 inh
CSc1nsc(SCC(=O)Nc2ccccc2C(=O)O)n1,-,-,.,-,?,-
CCOc1cc(C=O)ccc1OCC(=O)NC(C)(C)C,-,-,-,-,-,-
O=C1/C(=C/c2ccccc2)SC(=S)N1CC(=O)N1CCCCC1c1cccnc1 (configuration not stated),16.4µM,-,-,-,14.6µM,?
Cc1ccccc1N1CCN(C(=O)NCc2cccc(Cl)c2)CC1,?,-,-,-,-,-
c1ccc(Cn2ccc(-c3cnc(-c4ccccc4)s3)n2)cc1,18µM,-,-,-,?,?
COC(=O)[C@H](C)N(Cc1ccc(Cl)c(Cl)c1)S(=O)(=O)CCNC1CCCC1,20.6µM,-,.,?,?,-
COc1ccc(-c2nc3nc(C)cc(Nc4ccc(C(C)=O)cc4)n3n2)cc1,15µM,-,-,.,?,?
Oc1ccc(/C(Cc2ccc3ccccc3n2)=N\Nc2ccccc2)c(O)c1,23.1µM,-,-,-97.9,?,?
Cc1ccc2cc3cc(C(=O)NCCCN4CCc5ccccc5C4)oc3nc2c1,?,-,-,-,?,-
CC(C)c1ccc(S(=O)(=O)c2nnn3c2nc(N2CCN(C)CC2)c2sccc23)cc1,?,-,-,.,16µM,-
COc1ccc(CCNC(=O)c2ccc3c(c2)N(Cc2ccccc2Cl)C(=O)c2ccccc2S3)cc1OC,7.31µM,-,-,.,6.51µM,?
CCOC(=O)C1CCN(C(=O)c2ccc(OC3CCN(C(=O)COC)CC3)cc2)CC1,-,-,-,-,-,-
Cc1ccc(CN(C(=O)COc2ccc(C(C)(C)C)cc2)C2CCS(=O)(=O)C2)o1 (configuration not stated),20.6µM,-,-,.,?,.
CCCN1CNc2c(c(=O)[nH]c(=O)n2CCc2ccc(OC)c(OC)c2)C1,-,.,-,.,-,.
O=C(NC1CCCCC1)C1CCN(S(=O)(=O)c2cccc3nonc23)CC1,-,-,-,-,-,-
COC(=O)CCSCC(=O)Nc1ccc(S(=O)(=O)N2CCOCC2)cc1OC,-,-,.,-,-,-
CC(=O)c1ccc(NC(=O)C2CC(=O)N(C(C)C)C2)cc1 (configuration not stated),-,-,-,-,-,-
Cc1ccc(-n2c(=O)c3c(cnn3C)n(Cc3ccccc3F)c2=O)cc1,-,-,-,.,18µM,-
N#Cc1ccc(C[C@H](C(=O)O)N2C(=O)c3ccc(C(=O)O)cc3C2=O)cc1,.,.,-,.,.,.
CCC(=O)NC(=S)Nc1ccc(NC(=O)c2ccc(C)c([N+](=O)[O-])c2)cc1,8.2µM,-,-,-,?,-
NC(=O)c1sc2nc(-c3ccccc3)ccc2c1N,-,-,.,-,-,-
Cc1ccc(-c2cnc(NCc3c(F)cccc3Cl)n2C)cc1,23µM,-,-,.,15µM,-
